# Compound activity: PubChem BioAssay, National Center for Advancing Translational Sciences (NCATS)
# Most compounds without a hit are left out; they make up all but 10% or so of the library.
# FLuc inh = Photinus pyralis luciferase inhibition; P08659; Potency, µM (doses to about 115 µM), actives largely listed as inhibitors; actives 2.5% (n = 76,000); purified P. pyralis luciferase, luminescence, biochemical; AID 1347043; also: nearly all actives have a fitted effect of over 65% in size
# Target sequence (P08659 whole entry, looked up): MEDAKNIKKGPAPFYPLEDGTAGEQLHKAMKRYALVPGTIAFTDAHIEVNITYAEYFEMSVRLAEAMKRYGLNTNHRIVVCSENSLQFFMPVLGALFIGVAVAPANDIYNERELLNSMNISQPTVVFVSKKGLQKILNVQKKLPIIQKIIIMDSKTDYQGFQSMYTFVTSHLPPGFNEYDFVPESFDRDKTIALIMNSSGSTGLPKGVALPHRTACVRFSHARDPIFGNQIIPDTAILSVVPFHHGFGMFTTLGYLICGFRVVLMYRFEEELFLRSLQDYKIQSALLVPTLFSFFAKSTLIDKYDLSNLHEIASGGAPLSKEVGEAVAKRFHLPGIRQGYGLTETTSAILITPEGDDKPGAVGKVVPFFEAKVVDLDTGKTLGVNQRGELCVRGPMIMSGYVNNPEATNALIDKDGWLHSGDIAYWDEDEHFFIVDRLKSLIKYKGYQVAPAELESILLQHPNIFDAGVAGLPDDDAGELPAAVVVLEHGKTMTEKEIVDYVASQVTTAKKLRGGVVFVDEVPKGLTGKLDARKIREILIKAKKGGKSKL
#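 Purified P. pyralis luciferase (10nM final) in 50mM Tris acetate pH 7.5, 10mM Mg acetate, 0.01% Tween-20, 0.05% BSA with 10uM D-luciferin and 10uM ATP. Compounds titrated qHTS. Luminescence imaged on CCD.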
# GPT2 inhibitor = inhibitors of human GPT2 alanine aminotransferase; Q8TD30; actives 0.25% (n = 100,000); Potency, µM (series often up to 57.7 µM), most hits filed as inhibitors; Recombinant GPT2, coupled pyruvate oxidase/HRP Amplex Red fluorescence; AID 1671188; also: nearly all actives have a fitted effect of over 60% in size
#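 GPT2 10ng/uL, a-KG 250uM, L-Ala 2mM, HEPES pH7.5 + 0.0001% Tween; 30 min RT. Then Amplex mix (PO/HRP/ThPP), 30 min RT dark, fluorescence. AOA 50uM used as positive control.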
# hNpr1 antagonist = blocks ANP-stimulated signaling of human Npr1 receptor; P16066; HEK293 hNpr1 GloSensor cGMP, ANP-stimulated luminescence; Potency, µM (highest dose often 46.3 µM), usual class: inhibitors; actives 1.6% (n = 76,000); AID 1347048; calls by dose curve; also: nearly all actives have a fitted effect of over 60% in size
#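 HEK293 cells stably expressing human Npr1 and cGMP GloSensor pGS-40F, loaded 2 h with 2% GloSensor reagent, given compound 30 min at room temperature. Luminescence read before and 20 min after 0.1 nM hNppA.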
# HEK cytotox = kills HEK 293 cells | HEK 293 viability, ATP luminescence (CellTiter-Glo), 48-72 h | Potency, µM (doses to about 115 µM), hits mostly inhibitors | actives 6.6% (n = 94,000) | AID 1345083; also: nearly all actives have a fitted effect of over 60% in size
#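 qHTS cytotoxicity; HEK 293, 250 cells/well; compound pinned; 48 or 72 hr, 37 degree Celsius, 5% CO2, 95% humidity; CellTiter-Glo, 10 min RT; luminescence (ATP).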
# NIH3T3 tox = cytotoxic compounds in NIH 3T3 cells; NIH 3T3 viability, CellTiter-Glo ATP luminescence, 48-72 h; Potency, µM (top dose mostly 96.7 µM), most hits filed as inhibitors; actives 4.3% (n = 94,000); AID 1345082; also: nearly all actives have a fitted effect of over 55% in size
#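 Luminescent ATP readout (CellTiter-Glo, 10 min RT) after 48 or 72 hr compound exposure of NIH 3T3 cells seeded at 400 cells/well in 1536-well format; quantitative HTS.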
# A number is an active result; . = inactive; ? = inconclusive; / = no result shown. Unless noted, calls follow the shape of the dose curve; as a rule, active = well fitted curve in the direction sought with a large enough effect; inconclusive = small, poorly fitted or top-dose-only effect, or another doubt; inactive = no such curve, though single readings can be large; an effect the other way counts as inactive or inconclusive.
SMILES,FLuc inh,GPT2 inhibitor,hNpr1 antagonist,HEK cytotox,NIH3T3 tox
COc1ccc2c(c1)C1(CCN(S(=O)(=O)c3cccc(Cl)c3)C1)C(=O)N2C (stereo not drawn),.,.,.,?,?
Cc1ccccc1S(=O)(=O)N1[C@H]2CC[C@@H]1c1cnc(-c3ccccc3)nc1C2,.,.,?,25µM,?
COc1cc2c(cc1Oc1ccccc1)NC(=O)C21CCN(c2nc(C)cnc2C)CC1,.,.,.,?,?
CC1CN2CCCCC2CN1 (stereo not drawn),/,.,/,.,.
COc1cc2c(cc1OCc1ccccc1)N(C(=O)c1cccc(N(C)C)c1)CC21CCN(C)CC1,.,.,.,?,11.2µM
C[C@H]1O[C@@H](n2cnc3c(N)ncnc32)C[C@@H]1O,/,.,/,/,/
COc1cc2c(cc1-c1ccc(O)c(F)c1)NC(=O)C21CCN(C(C)=O)CC1,.,.,.,.,28.2µM
O=C(O)CN1CCC[C@]2(C(=O)O)CN(Cc3ccncc3)CC[C@@H]12,.,?,.,.,.
CNCc1cn(C[C@H]2CC3CCN2C[C@@H]3C(=O)Nc2ccccc2)nn1 (stereo partly drawn),.,.,.,.,.
COc1ccc(NC(=O)NC[C@H]2C[C@@H]3CCN2C[C@@H]3c2cc(C3CCCC3)nn2C)cc1,.,.,.,?,?
COc1cc2c(cc1OCc1ccccc1)N(C(=O)c1ccnn1C)CC21CCN(C)CC1,.,.,.,?,?
Cc1nc(-c2ccccc2Br)cc([C@H]2CN3CC[C@H]2C[C@@H]3CNC(=O)NC(C)C)n1,.,.,.,79.4µM,?
COCC(=O)N1CCC2(CC1)C(=O)Nc1cc(Oc3ccccc3)c(OC)cc12,.,.,.,?,.
CCOC(=O)[C@H]1CN(C(=O)c2cccc(OC)c2)[C@]2(C)C(=O)N(CC3CC3)c3ccccc3[C@H]12,/,.,/,?,?
COc1ccccc1NC(=O)N1C[C@@H]2C[C@H](C1)c1c(-c3ccc(Cl)cc3)ccc(=O)n1C2,.,.,.,.,.
COc1cc2c(cc1-c1cnn(C)c1)NC(=O)C21CCN(C(C)=O)CC1,.,.,.,.,31.6µM
O=C1Nc2ccccc2CC12CCN2Cc1cccnc1 (stereo not drawn),.,?,.,?,?
COc1cc2c(cc1Oc1cccc(N(C)C)c1)NC(=O)C21CCN(C(=O)C(C)C)CC1,.,.,.,?,?
O=C(NC[C@H]1C[C@@H]2CCN1C[C@@H]2CN1CCN(c2ccc(F)cc2)CC1)Nc1ccsc1,.,.,.,79µM,?
COc1ccc(-c2cc([C@H]3CN4CC[C@H]3C[C@@H]4CNC(=O)c3ccc(N(C)C)cc3)n(C)n2)cc1,.,.,.,22µM,?
CN(C)Cc1cn(C[C@H]2CC3CCN2C[C@@H]3C(=O)NC2CCCCC2)nn1 (stereo partly drawn),.,.,.,.,.
COc1cc2c(cc1OC1CCCC1)NC(=O)C21CCN(C(=O)c2cccc(O)c2)CC1,.,.,.,79µM,?
CC(C)c1ccc(NC(=O)OC[C@H]2C[C@@H]3CCN2C[C@@H]3c2cc(C3CCCCC3)nn2C)cc1,.,.,.,14.1µM,22.4µM
CCC(CC)c1cc([C@H]2CN3CC[C@H]2C[C@@H]3CNC(=O)C2CCC2)nc(-c2ccncc2)n1,.,.,.,.,?
COc1cc2c(cc1Oc1ccccc1)NC(=O)C21CCN(C(=O)c2scnc2C)CC1,.,?,.,45µM,?
C=CCN(C)C(=O)[C@H]1CN2CCC1C[C@@H]2Cn1cc(-c2ccc(C(C)(C)C)cc2)nn1 (stereo partly drawn),?,.,.,100µM,?
COc1ccccc1N1CCN(C(=O)[C@H]2CN3CCC2C[C@@H]3Cn2cc(-c3ccccc3)nn2)CC1 (stereo partly drawn),.,.,.,44.7µM,.
Cc1ccc([C@@H]2CN(C(=O)c3snnc3C)[C@@H]3C4CCN(CC4)[C@@H]32)cc1,.,.,.,.,.
CCC(CC)c1cc([C@H]2CN3CC[C@H]2C[C@@H]3CNC(C)=O)nc(-c2ccncc2)n1,.,.,?,100µM,44.7µM
O=C(Nc1ccccc1)Nc1ccc2n(c1=O)C[C@H]1C[C@@H]2CN(C(=O)c2cccs2)C1,5.62µM,.,.,?,?
